Test results taken from the supplement of paper PMC12494721.
Where a name gives a salt, the structure may show the parent alone.

Assays:
Conditions in all cases: incubation time: 27 h, anaerobic, 37 °C;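 for the amine columns active = adjusted P below 0.05 in both replicates with a change the same way and a mean fold change under 0.8 or over 1.25; inactive = the rest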
[1] = test system: Clostridium sporogenes DSM 1664; experiment: growth (OD595) fold change vs plate DMSO controls (fold change (ratio)); higher = more growth
Method in brief: (§1)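 Shaken 96-well cultures in mGAM, grown anaerobically for 27 h at 37 °C, were read at 595 nm. OD came from blank-subtracted readings, corrected for background with 20 µM compound solutions in water and scaled by a calibration factor of 5. Growth is the fold change versus the plate's median DMSO control. Values average 2 biological replicates, and any fold change above 1.5 is NA.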

Escherichia coli IAI1 [2] = experiment: as above
Method in brief: as §1

[3] = test system: Klebsiella aerogenes DSM 30053; experiment: as above
Method in brief: as §1

[4] = test system: Ruminococcus gnavus DSM 108212; experiment: as above
Method in brief: as §1

[5] = test system: Klebsiella aerogenes DSM 30053; experiment: fold change of Histamine concentration vs plate DMSO controls (fold change (ratio)); higher = more amine produced, active = hit call of the paper (significant change in both replicates, either direction)
Method in brief: (§2)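 Amine values are fold changes relative to DMSO-only wells on the same plate. They derive from 27 h, 37 °C anaerobic mGAM cultures of four gut bacterial strains in 80 µL wells, dosed at 20 µM final, or 50 µM final for sweeteners. Extraction of the whole culture, LC–triple-quadrupole MS in dynamic MRM mode, external calibration curves and within-batch drift correction were used, with 2 biological replicates averaged.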

[6] = test system: Clostridium sporogenes DSM 1664; experiment: fold change of Tryptamine concentration vs plate DMSO controls (fold change (ratio)); higher = more amine produced, active = hit call of the paper (significant change in both replicates, either direction)
Method in brief: as §2

[7] = test system: Ruminococcus gnavus DSM 108212; experiment: as above
Method in brief: as §2

Escherichia coli IAI1 [8] = experiment: fold change of Putrescine concentration vs plate DMSO controls (fold change (ratio)); higher = more amine produced, active = hit call of the paper (significant change in both replicates, either direction)
Method in brief: as §2

[9] = test system: Klebsiella aerogenes DSM 30053; experiment: as above
Method in brief: as §2

Escherichia coli IAI1 [10] = experiment: fold change of Cadaverine concentration vs plate DMSO controls (fold change (ratio)); higher = more amine produced, active = hit call of the paper (significant change in both replicates, either direction)
Method in brief: as §2

[11] = test system: Klebsiella aerogenes DSM 30053; experiment: as above
Method in brief: as §2

[12] = test system: Ruminococcus gnavus DSM 108212; experiment: fold change of 2-Phenylethylamine concentration vs plate DMSO controls (fold change (ratio)); higher = more amine produced, active = hit call of the paper (significant change in both replicates, either direction)
Method in brief: as §2

Compound | growth [1] | growth (Escherichia coli IAI1 [2]) | growth [3] | growth [4] | fold change of Histamine concentration [5] | fold change of Tryptamine concentration [6] | fold change of Tryptamine concentration [7] | fold change of Putrescine concentration (Escherichia coli IAI1 [8]) | fold change of Putrescine concentration [9] | fold change of Cadaverine concentration (Escherichia coli IAI1 [10]) | fold change of Cadaverine concentration [11] | fold change of 2-Phenylethylamine concentration [12]
Nc1ccc(S(N)(=O)=O)cc1 [Sulfanilamide] (20 µM) | 0.877 | 1.03 | 0.987 | 1.15 | 0.919 (inactive) | 1.12 (inactive) | 1.11 (inactive) | 0.908 (inactive) | 0.951 (inactive) | 0.919 (inactive) | 1.03 (inactive) | 1.15 (inactive)
Cc1oncc1C(=O)Nc1ccc(C(F)(F)F)cc1 [Leflunomide] (20 µM) | 1.13 | 0.978 | 1.03 | 0.971 | 1.06 (inactive) | 0.995 (inactive) | 0.998 (inactive) | 1.01 (inactive) | 1.01 (inactive) | 1.08 (inactive) | 1 (inactive) | 1.01 (inactive)
Cc1cn([C@H]2C=C[C@@H](CO)O2)c(=O)[nH]c1=O [Stavudine] (20 µM) | 0.967 | 0.807 | 0.99 | 0.994 | 1.04 (inactive) | 0.97 (inactive) | 1.01 (inactive) | 0.927 (inactive) | 1.04 (inactive) | 1.21 (inactive) | 0.991 (inactive) | 1.02 (inactive)
CC(=C(CCO)SSCC1CCCO1)N(C=O)Cc1cnc(C)nc1N (stereo in doubt) [Fursultiamine hydrochloride] (20 µM) | 1.08 | 1.03 | 0.989 | 0.992 | 1.04 (inactive) | 0.983 (inactive) | 0.969 (inactive) | 1.09 (inactive) | 1.01 (inactive) | 0.973 (inactive) | 0.986 (inactive) | 0.967 (inactive)
CC1(C)S[C@@H]2[C@H](NC(=O)[C@H](C(=O)O)c3ccsc3)C(=O)N2[C@H]1C(=O)O [Ticarcillin sodium] (20 µM) | 0 | 1.22 | 1.02 | 0 | 1.04 (inactive) | 0.0277 (active) | 0.0454 (active) | 1.21 (inactive) | 1.02 (inactive) | 1.44 (active) | 0.996 (inactive) | 0.0536 (active)
CCN(Cc1ccncc1)C(=O)C(CO)c1ccccc1 (configuration not stated) [Tropicamide] (20 µM) | 0.93 | 1.01 | 1.04 | 0.969 | 0.947 (inactive) | 1.06 (inactive) | 0.984 (inactive) | 1.03 (inactive) | 0.967 (inactive) | 0.991 (inactive) | 1.03 (inactive) | 0.959 (inactive)
OC[C@H]1O[C@@](CO)(O[C@H]2O[C@H](CO)[C@@H](O)[C@H](O)[C@H]2O)[C@@H](O)[C@@H]1O [Sucrose] (50 µM) | 1.08 | 0.938 | 1.09 | 1.12 | 0.917 (inactive) | 1.07 (inactive) | 1.08 (inactive) | 1 (inactive) | 0.977 (inactive) | 0.964 (inactive) | 1.05 (inactive) | 1.12 (inactive)
NC(=O)OCC(O)COc1ccc(Cl)cc1 (configuration not stated) [Chlorphensin carbamate] (20 µM) | 1.02 | 1.02 | 0.951 | 1.2 | 0.969 (inactive) | 0.996 (inactive) | 0.995 (inactive) | 1 (inactive) | 0.913 (inactive) | 0.951 (inactive) | 1.02 (inactive) | 1.07 (inactive)
O=C(NC(Cc1cc(=O)[nH]c2ccccc12)C(=O)O)c1ccc(Cl)cc1 (configuration not stated) [Rebamipide] (20 µM) | 0.925 | 1.01 | 0.964 | 0.957 | 0.934 (inactive) | 1.06 (inactive) | 1.28 (active) | 1.07 (inactive) | 0.965 (inactive) | 0.957 (inactive) | 1 (inactive) | 1.52 (active)
CO[C@@]1(NC(=O)C(C(=O)O)c2ccc(O)cc2)C(=O)N2C(C(=O)O)=C(CSc3nnnn3C)CO[C@@H]21 (some centres not stated) [Moxalactam disodium salt] (20 µM) | 0 | 0.0889 | 1.02 | 0.0817 | 0.893 (inactive) | 0.0273 (active) | 0.06 (active) | 1.5 (inactive) | 1.02 (inactive) | 2 (active) | 1.02 (inactive) | 0.0586 (active)
Cc1ccc(C(=O)c2cc(O)c(O)c([N+](=O)[O-])c2)cc1 [Tolcapone] (20 µM) | 1.11 | 0.961 | 0.997 | 1.19 | 1.01 (inactive) | 0.908 (inactive) | 0.983 (inactive) | 1.33 (inactive) | 0.998 (inactive) | 0.981 (inactive) | 1 (inactive) | 0.971 (inactive)
